This note sets out measurements from PubChem BioAssay (NCI).

What all share (assay): NCI-60 one-dose screen, 48 h (100 = growth as untreated, 0 = no growth, -100 = all killed)
Conditions in all cases: 10 µM unless noted

Experiment [1] relates to SK-MEL-2 melanoma.
In experiment [2] the test system is EKVX NSCLC.
Experiment [3] has as its system SN12C renal.
Experiment [4] has as its system UO-31 renal.
The test system of experiment [5] is TK-10 renal.
Experiment [6] deals with ACHN renal.
In experiment [7] the test system is CAKI-1 renal.
Experiment [8] relates to A498 renal.
For experiment [9], the system named is CCRF-CEM leukemia.
Experiment [10] concerns MOLT-4 leukemia.
The test system of experiment [11] is SR leukemia.
Experiment [12] relates to RPMI-8226 leukemia.
The test system of experiment [13] is OVCAR-8 ovarian.
Experiment [14] concerns OVCAR-5 ovarian.
The subject of experiment [15] is OVCAR-4 ovarian.
Experiment [16] relates to SK-OV-3 ovarian.
Experiment [17] concerns IGROV1 ovarian.
Experiment [18] concerns OVCAR-3 ovarian.
Experiment [19] concerns HS 578T breast.
Experiment [20] relates to NCI/ADR-RES ovarian.

The structures appear in SMILES notation. “And” between values parts separate entries of the source, which are not always exact repeats. Equal values may be shown once. This is part of a sample that, as a whole, favours compounds with a hit. Of some 83,000 tested, about 20% had one in any assay.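 A percent growth of 40 corresponds to 60% growth inhibition; 0 means no net growth; -100 means all cells died. Active threshold: below 10.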 The source made the active and inactive calls.

For the compound `Cn1cc(-c2cc(N)n3nc(-c4c[nH]c5ccc(F)cc45)cc3n2)c2cccnc21`, the growth in [1] was 86.8% (inactive); in experiment [2] it was -64.9% (active); in [3], -80.6% (active); in experiment [4], -75.8% (active); in experiment [5], -68.7% (active); in experiment [6], -93.8% (active). Also, the growth was -70.7% (active) in experiment [7]; -74.8% (active) in experiment [8]; -34.6% (active) in experiment [9]; -30.1% (active) in experiment [10]; -11.7% (active) in experiment [11]; -30.3% (active) in experiment [12]. The growth was -59.6% (active) in experiment [13]; -81.1% (active) in experiment [14]; -30% (active) in experiment [15]; -56% (active) in [16]; -71.4% (active) in [17]; -76.1% (active) in experiment [18]. Also, the growth in experiment [19] was -14.6% (active); in experiment [20] it was -44.7% (active).

With `COc1ccc(CCC2NCCc3c(Br)c4c(c(OC)c32)OCO4)cc1` (stereo not given), the growth in [1] is -16.9% (active); in experiment [2], 24.4% (inactive); in experiment [3], 13.2% (inactive); in experiment [4], 21.1% (inactive); in [5] it was 44% (inactive); in experiment [6] it was 15.5% (inactive). The growth in [7] is 16.5% (inactive); in experiment [8], 79% (inactive); in experiment [9], 19.6% (inactive); in experiment [10], 9.59% (active); in [11], -6.62% (active); in experiment [12], 11% (inactive). In addition, the growth in experiment [13] was 27.9% (inactive); in [14] it was 11.6% (inactive); in [15], 42.4% (inactive); in experiment [16], 28.8% (inactive); in experiment [17], 1.92% (active); in [18] it was 1.09% (active). The results for the growth in experiment [19] and in experiment [20] were 8.95% (active) and -13.9% (active), respectively.

As for `O=C(NC(=S)N1CCN(c2ncnc3c2cnn3-c2ccccc2)CC1)c1ccc(Br)cc1`, the growth in [1] is 87.4% (inactive); in [2], 76.4% (inactive); in experiment [3], 48.4% (inactive); in experiment [4], 70.7% (inactive); in experiment [5], 127% (inactive); in experiment [6], 69.2% (inactive). Besides, the growth in experiment [7] was 47.8% (inactive); in experiment [8] it was 104% (inactive); in experiment [9], 81.2% (inactive); in experiment [10], 81.5% (inactive); in experiment [11], 14.1% (inactive); in experiment [12], 83.4% (inactive). In addition, the growth in [13] was 47.4% (inactive); in experiment [14], 81.8% (inactive); in experiment [15], 41.9% (inactive); in [16], 57% (inactive); in experiment [17] it was 72.1% (inactive); in experiment [18] it was 89.6% (inactive). Besides, the figures for the growth in experiment [19] and in experiment [20] were 53.8% (inactive) and 53.9% (inactive), respectively.

In the case of `COc1cc(C=O)ccc1Oc1nc(Nc2ccc(F)cc2)nc(N(C)C)n1`, the growth in [1] is 62.6% (inactive) and 85.2% (inactive); in experiment [2], 76.9% (inactive) and 60.4% (inactive); in experiment [3], 92.2% (inactive) and 58.5% (inactive); in [4], 67.6% (inactive) and 48.7% (inactive); in [5] it was 84.2% (inactive) and 86.8% (inactive); in [6], 105% (inactive) and 63.3% (inactive). Further, the growth is 69.2% (inactive) and 58.3% (inactive) in experiment [7]; 98.6% (inactive) and 123% (inactive) in experiment [8]; 86.1% (inactive) and 18.1% (inactive) in experiment [9]; 73.1% (inactive) and 23.8% (inactive) in experiment [10]; 70.9% (inactive) and 6.2% (active) in experiment [11]; 60% (inactive) and 67% (inactive) in [12]. For the same compound, the growth in [13] was 85.3% (inactive) and 56.7% (inactive); in experiment [14] it was 100% (inactive) and 105% (inactive); in [15], 56.4% (inactive) and 47.8% (inactive); in experiment [16], 87.6% (inactive) and 122% (inactive); in experiment [17] it was 96.7% (inactive) and 49.3% (inactive); in [18], 62.1% (inactive) and 78.7% (inactive). The growth in experiment [19] was 85.5% (inactive) and 41.5% (inactive); in experiment [20], 81.7% (inactive) and 54.3% (inactive).

For `CC1(C)CC(=O)C2=C(C1)OC(N)=C(c1nc3ccccc3[nH]1)C2c1ccc(Cl)cc1` (stereo not given), the growth in [1] was 43.5% (inactive) and 112% (inactive); in experiment [2], 57% (inactive) and 100% (inactive); in experiment [3], 79.7% (inactive) and 105% (inactive); in experiment [4], 71.2% (inactive) and 86.4% (inactive); in [5] it was 71.7% (inactive) and 106% (inactive); in experiment [6], 62.4% (inactive) and 106% (inactive). The growth in experiment [7] is 63.9% (inactive) and 103% (inactive); in [8], 66.9% (inactive) and 149% (inactive); in [9], 31.8% (inactive) and 102% (inactive); in experiment [10], 17.6% (inactive) and 103% (inactive); in experiment [11], 41.4% (inactive) and 97.8% (inactive); in experiment [12], 45.8% (inactive) and 109% (inactive). The growth in experiment [13] was 69.2% (inactive) and 108% (inactive); in experiment [14], 101% (inactive) and 118% (inactive); in [15], 57.6% (inactive) and 109% (inactive); in [16] it was 111% (inactive) and 108% (inactive); in experiment [17], 62.3% (inactive) and 108% (inactive); in experiment [18] it was 47.8% (inactive) and 78.4% (inactive). Further, the growth in experiment [19] was 6.8% (active) and 119% (inactive); in experiment [20], 78% (inactive) and 109% (inactive).

For the compound `COC(=O)c1c(C(=O)OC)c2c3ccccc3c3ccccc3n2c1C(=O)C(C)(C)C`, the growth was 83.4% (inactive) in [1]; 96.2% (inactive) in [2]; 87.3% (inactive) in [3]; 75.4% (inactive) in experiment [4]; 105% (inactive) in experiment [5]; 82% (inactive) in experiment [6]. Moreover, the growth was 60.7% (inactive) in experiment [7]; 132% (inactive) in experiment [8]; 65.6% (inactive) in [9]; 45.7% (inactive) in experiment [10]; -17.3% (active) in experiment [11]; 47.2% (inactive) in experiment [12]. Also, the growth is 90.5% (inactive) in [13]; 97.9% (inactive) in experiment [14]; 57.6% (inactive) in [15]; 122% (inactive) in experiment [16]; 96.3% (inactive) in [17]; 112% (inactive) in experiment [18]. The growth was 69.4% (inactive) in experiment [19] and 83.3% (inactive) in [20].

Regarding `COc1cc(C=O)ccc1OC(=O)c1cc(-c2ccc(C)cc2)n(-c2ccc(S(C)(=O)=O)cc2)n1`, the growth in [1] is 108% (inactive); in experiment [2], 98.8% (inactive); in experiment [3], 99.2% (inactive); in experiment [4], 85.6% (inactive); in experiment [5], 126% (inactive); in [6] it was 104% (inactive). Moreover, the growth is 93.5% (inactive) in experiment [7]; 143% (inactive) in [8]; 96.9% (inactive) in experiment [9]; 91.4% (inactive) in experiment [10]; 121% (inactive) in experiment [11]; 94.7% (inactive) in experiment [12]. In addition, the growth is 105% (inactive) in [13]; 109% (inactive) in [14]; 105% (inactive) in [15]; 107% (inactive) in experiment [16]; 111% (inactive) in [17]; 119% (inactive) in experiment [18]. Besides, the growth in experiment [19] is 116% (inactive); in [20], 107% (inactive).
